In all, about 35,000 sequences were measured (“fluorescence intensity (a.u.)”: median about 10,000, highest 2% from about 52,000 on). The sample holds the highest values, similar sequences and a random draw of the others, so the mix is not that of the screen.

For this test, the target named is T1, OsWOX13 (Oryza sativa, UniProt Q5QMM3 1-267).
T1 sequence: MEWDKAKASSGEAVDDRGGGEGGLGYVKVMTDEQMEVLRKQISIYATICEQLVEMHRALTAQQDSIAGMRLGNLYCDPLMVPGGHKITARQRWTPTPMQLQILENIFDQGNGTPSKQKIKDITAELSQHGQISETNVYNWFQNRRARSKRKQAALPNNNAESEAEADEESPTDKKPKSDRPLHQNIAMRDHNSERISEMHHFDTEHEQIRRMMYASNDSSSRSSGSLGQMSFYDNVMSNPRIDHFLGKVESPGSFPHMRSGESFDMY
As to the kind of experiment: protein-binding microarray (RPBM); PBS, 2% BSA, 51.3 ng/ul salmon testes DNA, 50 uM zinc acetate, 200 nM TF, 25 C, 1 h; high values mean tight binding. The note with it: protein: recombinant; tags: N-terminal polyhistidine and DsRed monomer fusion (pET32a); label: CyDye5-dUTP incorporated in the synthesized complementary strand; 3' TTTTT single-stranded linker to array surface; dsDNA, one strand shown. The method in brief:
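For the binding signal, per-feature fluorescence intensity was read in arbitrary units on an Axon 4000B scanner. Before scanning, a 2% BSA-blocked custom Agilent array made double-stranded with Cy5-dUTP was washed after 1 h at 25 °C with 200 nM protein and 50 µM zinc acetate. The proteins were Ni–NTA-purified transcription factors with N-terminal polyhistidine and DsRed fusions, expressed in E. coli BL21-CodonPlus.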
As to “TTTGATGGGAATTTGTTTCAGATATGCTTACGTGCACATACGGAGTCACCTAGTGCAG”, the binding signal was 13800 fluorescence intensity (a.u.).
For “GGGTCAGGGTGGGCGTGGATTGATATTTTAATACGAATAACGGAGTCACCTAGTGCAG” the value was 10800 fluorescence intensity (a.u.); for “ATTTAATGTACAATCATGCTTTTCCGTACTAAATTTTGTTCGGAGTCACCTAGTGCAG”, 14800 fluorescence intensity (a.u.); for “CTTATATTTGCAAATATTGATGGTTGTTGACATATGAACTCGGAGTCACCTAGTGCAG”, 3210 fluorescence intensity (a.u.).
For “TGTGTCATGTTCTGATTGGCTGTGGTTGGTTTGATTTTCTCGGAGTCACCTAGTGCAG” the value was 21100 fluorescence intensity (a.u.).
For “AGTTAATAACAAGAAATTATTCATTTAAATTTAGGGCAAACGGAGTCACCTAGTGCAG” the value was 9460 fluorescence intensity (a.u.); for “AGATAATTGTGAAATAATTATATTGCGATTTGATAAAGTACGGAGTCACCTAGTGCAG”, 14700 fluorescence intensity (a.u.); for “TATATGGATTAACAGATAATTAGCAGCGGGGTTAGCAAAACGGAGTCACCTAGTGCAG”, 21000 fluorescence intensity (a.u.).
“ACCATTAATAGATTGAGAGCGAATGAATTGGTGCCACGTGCGGAGTCACCTAGTGCAG”: the binding signal is 55000 fluorescence intensity (a.u.).
To “CTTAAATCATGATGATTTTATTGGTTGTTGGCATGCACAGCGGAGTCACCTAGTGCAG” belongs 30500 fluorescence intensity (a.u.); to “CACCTGACTGATTGGATTGGTATCGATCCAAGCCTATCAGCGGAGTCACCTAGTGCAG”, 57100 fluorescence intensity (a.u.); to “GCTTACAATTAATGATTACCTTTTCATAAAGATTATTATTCGGAGTCACCTAGTGCAG”, 12400 fluorescence intensity (a.u.).
To “ATGATTGTGATTTATATTTTGAAATAAAGAGAGTAGTAATCGGAGTCACCTAGTGCAG” belongs 50500 fluorescence intensity (a.u.).
For “TGCTAGTTAAATTGGGATAAAATAATGGGCCCATTTATTTCGGAGTCACCTAGTGCAG” the value was 4520 fluorescence intensity (a.u.).
On to “GTTGAATGTTTTGTATGATTTGAACCTGAAAACTGCATGACGGAGTCACCTAGTGCAG”, for which the binding signal is 7380 fluorescence intensity (a.u.).
For “AATTAACAATTTACCAAATTATTAGTTATCAACACTAATTCGGAGTCACCTAGTGCAG” the value was 11300 fluorescence intensity (a.u.); for “CTAAAATTTAATTAATCATACGACAGTGAATTTCTCATTTCGGAGTCACCTAGTGCAG”, 20300 fluorescence intensity (a.u.); for “CTGATGATTGGTCAGCAGAGAAGACAGGTGGGATATCGAGCGGAGTCACCTAGTGCAG”, 52900 fluorescence intensity (a.u.).
To “ATGTGTCAATTAATTATTTGCCACTCGCTGTCTATGACATCGGAGTCACCTAGTGCAG” belongs 28300 fluorescence intensity (a.u.).
Take “GTTTGATTGCACATTATGTCCTTGGAGTTCTTCAACATAGCGGAGTCACCTAGTGCAG”: the binding signal is 55700 fluorescence intensity (a.u.).
In the case of “GATCGAATTGGTAAATCAAATGTCTCTAAATTCTCTCCATCGGAGTCACCTAGTGCAG”, the binding signal was 4550 fluorescence intensity (a.u.).
For “ATGAATCTAGTCAGATTGGCCAATTTGATTTGTTTTACTCCGGAGTCACCTAGTGCAG” the value was 9360 fluorescence intensity (a.u.); for “AGTGATTATTTATTGGAGTACGATTGAGACCCTTGGTACGCGGAGTCACCTAGTGCAG”, 33400 fluorescence intensity (a.u.).
To “CCAATTGACTATATATAACATAGTACTTGCTAGCTTAATTCGGAGTCACCTAGTGCAG” belongs 3640 fluorescence intensity (a.u.); to “ATTCCTAAAATTATATGAATTTATGAGAAATTACGTAATGCGGAGTCACCTAGTGCAG”, 4300 fluorescence intensity (a.u.).
“TGGATTTGTATGTCTTAATTGAAGTTAGGCTATAAATTTGCGGAGTCACCTAGTGCAG”: the binding signal is 10300 fluorescence intensity (a.u.).
To “GTTGAACTTATTCCAATCAAGGATCACGCATTCACGTTCACGGAGTCACCTAGTGCAG” belongs 14100 fluorescence intensity (a.u.); to “AGATTACATGATTGGAAATCTTTCACATATTTGTTTCAGGCGGAGTCACCTAGTGCAG”, 51800 fluorescence intensity (a.u.); to “TAATTAATAATTAATTAATTATGTGTTAATTGCTTGCTCCCGGAGTCACCTAGTGCAG”, 65500 fluorescence intensity (a.u.).
For “GTTTTGATAAATTGATTTAAAACGCTTTATAAGAAGTGTCCGGAGTCACCTAGTGCAG”, the binding signal is 43800 fluorescence intensity (a.u.).
To “TCATTAATGATCTAATCACCAACTAAACTCCCTATCAATTCGGAGTCACCTAGTGCAG” belongs 18200 fluorescence intensity (a.u.); to “ATTGATTGATAAACCCTACTGCTTCTCGCCGCCGCCGCCGCGGAGTCACCTAGTGCAG”, 55100 fluorescence intensity (a.u.); to “TGAGTAAATGTGTTGTTGTTAATTGCTATATGTACAGTTGCGGAGTCACCTAGTGCAG”, 5280 fluorescence intensity (a.u.).
To “GAAATTACATATGACAAATCCAGAATTTTGATGGAGTGGTCGGAGTCACCTAGTGCAG” belongs 6770 fluorescence intensity (a.u.); to “TACGCATTGATTAGTTTTGTCAGGTTAGTATAGAATTTAACGGAGTCACCTAGTGCAG”, 14000 fluorescence intensity (a.u.).
To “TTTCTTTTGAAATTGATTACAATCTACATAAGGAGAGTCGCGGAGTCACCTAGTGCAG” belongs 16500 fluorescence intensity (a.u.); to “ATAGATAGATAGATAATAGATAGATAGAAGATAGATAGATCGGAGTCACCTAGTGCAG”, 44600 fluorescence intensity (a.u.).
Consider “CGAAATTATAATGATTAAACAAAATTGATCGATATAACTACGGAGTCACCTAGTGCAG”, for which the binding signal was 41000 fluorescence intensity (a.u.).
To “AAGCATCAATTCGTTGCCTGATTAGTACAACACTGTTGTGCGGAGTCACCTAGTGCAG” belongs 5420 fluorescence intensity (a.u.); to “AGATAGATAGATAGATAGATAGATAGATAGATAGATAGATCGGAGTCACCTAGTGCAG”, 55700 fluorescence intensity (a.u.); to “CTGGATTGGTGATTGATTATCCGAGCAAGCAAAGACGATGCGGAGTCACCTAGTGCAG”, 63800 fluorescence intensity (a.u.).
To “CAATTATCAATCAGTCTGAAATCTTGCATTTGCATTTGCACGGAGTCACCTAGTGCAG” belongs 22400 fluorescence intensity (a.u.).

The values above are taken from PMC7819943, “Rice protein-binding microarrays: a tool to detect cis-acting elements near promoter regions in rice”.
